Results on nine compounds are retold here after PubChem BioAssay (NCATS).

Assay [1] in a line: Viability qHTS for spleen associated tyrosine kinase inhibitor (SYKi) naive MV4-11 cells (AID 1963823). Also: nearly all actives have a fitted effect of over 40% in size. The conditions noted are these: MV4-11 AML viability, CellTiter-Glo luminescence, 72 h; series mostly up to 45 µM. The method, boiled down:
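In this viability screen, compounds acted on SYK inhibitor naive MV4-11 cells for three days (72 hr, 37 C). Remaining viable cells were measured by CellTiter-Glo luminescence following a 10 min room-temperature development.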
Background: qHTS replaces the single test concentration by a dilution series.

A short description of assay [2]: Viability qHTS for spleen associated tyrosine kinase inhibitor (SYKi) drug resistant MV4-11 cells (AID 1963824). Also: nearly all actives have a fitted effect of over 35% in size. The settings on record: SYKi-resistant MV4-11 viability, CellTiter-Glo, 72 h; series mostly up to 45 µM. The method, boiled down: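 SYK-inhibitor-resistant MV4-11 AML cells were seeded at 500 per well onto compound and cultured 72 hours (37 °C, 5% CO2). CellTiter-Glo was then added, and after 10 min at room temperature, luminescence gave viability.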

Assay [3] is described as follows: Cellular viability qHTS for adrenocortical cancer (ACC) cell line SW-13 (AID 1963989). Also: nearly all actives have a fitted effect of over 65% in size.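 As to activity (max response): cells grown in serum-free medium with ITS supplement; % is scaled to controls: 0 for no effect and ±100 for the full control effect.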 The conditions noted are these: SW-13 ACC cells viability, CellTiter-Glo, 48 h; activity (max response): stronger effect = lower value. The gist of the method: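 Compound titrations (up to 46 uM final, in DMSO) were applied to SW-13 cells for 48 h at 37C/5% CO2. Reading used CellTiter-Glo after 20 min at room temperature; fitted curves yielded IC50 and efficacy.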

Assay [4] can be described thus: Cellular viability qHTS for adrenocortical cancer (ACC) cell line NCI-H295R (AID 1963990). Also: nearly all actives have a fitted effect of over 60% in size. The conditions noted are these: CellTiter-Glo ATP luminescence, 48 h; series mostly up to 46.1 µM. The gist of the method: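 Readout: CellTiter-Glo luminescence, 20 min RT. Exposure: 48 h, 37C/5% CO2. Cells: NCI-H295R, ITS-DMEM serum-free. Range: up to 46 uM. Analysis: 4PL fit, IC50 plus efficacy.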

Several values for one entry are separate records, joined by “and”; a condition that tells them apart may be missing. Identical values can stand only once. Results filed as inconclusive are left out. A number with no mark means an inactive call. Activity calls are given as the source filed them. Calls follow the shape of the dose curve; as a rule, active = well fitted curve in the direction sought with a large enough effect; inconclusive = small, poorly fitted or top-dose-only effect, or another doubt; inactive = no such curve, though single readings can be large; an effect the other way counts as inactive or inconclusive.
Potency is read from the fitted curve at half-maximal effect.

Take `CCN(Cc1ccncc1)C(=O)C(CO)c1ccccc1` (stereo unspecified): the Potency result in assay [1], in assay [2] and in assay [4] was “inactive” in each case. For the same compound, the activity (max response) in assay [3] was -0.134%.
As for `NC12CC3CC(CC(C3)C1)C2`, the Potency entry in assay [1], in assay [2] and in assay [4] was “inactive” each time. Also, the activity (max response) in assay [3] was 13.7% and -1.26%.
Take `CCOC(=O)CCNc1cc(N2CCc3ccccc3CC2)nc(-c2ccccn2)n1`: the Potency in assay [1] is 4680 nM (active); in assay [2] it was 5250 nM (active); in assay [3], 1260 nM (active); in assay [4], 8910 nM (active).
Turning to `Cc1ccc2c(Cl)cc(Cl)c(O)c2n1`, the Potency result in assay [1], in assay [2] and in assay [4] was “inactive” each time. Moreover, in assay [3], the activity (max response) was 9.37%.
Regarding `C=C1C[C@@]2(O)O[C@@]3(C[C@H]2C(C)C)[C@@H](C)CC[C@@H]13`, the Potency result in assay [1], in assay [2] and in assay [4] was “inactive” each time. The activity (max response) in assay [3] was 6.19%.
In the case of `C[C@H]1C[C@H]2[C@@H]3CCC4=CC(=O)C=C[C@]4(C)[C@H]3C(=O)C[C@]2(C)[C@@]1(O)C(=O)CO`, the Potency result in assay [1], in assay [2] and in assay [4] was “inactive” in each case. In addition, in assay [3], the activity (max response) was -6.73%.
As to `COc1ccc(S(=O)(=O)N(C(C)=O)c2ccccc2/C=C/c2cc[n+]([O-])cc2)cc1`, the Potency in assay [1] is 934 nM (active); in assay [2], 833 nM (active); in assay [3], 1120 nM (active); in assay [4], 1410 nM (active).
With `Cc1noc(C)c1-c1ccc(-c2cc(C(N)=O)c(NC(N)=O)s2)c(O[C@H]2CCNC2)c1`, the Potency was 2310 nM (active) in assay [1] and 3260 nM (active) in assay [2]. For the same compound, the activity (max response) in assay [3] was -22.5%. Further, in assay [4], the Potency result is “inactive”.
Consider `C[C@H](CCC(=O)O)[C@H]1CC[C@H]2[C@@H]3[C@@H](O)C[C@@H]4C[C@H](O)CC[C@]4(C)[C@H]3CC[C@]12C`, for which the Potency result in assay [1], in assay [2] and in assay [4] was “inactive” throughout. The activity (max response) in assay [3] is -9.5%.
